Measured values: the supplement of paper PMC6555819

Columns and labels:
Assay in all cases: PBM binding z-score (relative to random genomic background probes); higher = stronger binding; sequences stand for … in GC…GCGATTGACAGCGTAGAATGAAGG
[1] = test system: FXR:RXRa (NR concentration 270 nM, RXRa partner concentration 90 nM)
Procedure, shortened: (§1)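 Antibodies against each partner of ligand-free nuclear receptor dimers (one per run) detected binding on custom Agilent 4×180K protein-binding microarrays after 1 h incubation. The double-stranded probes had 34-nt variable regions carrying direct-repeat seeds, single-nucleotide variants, half-site ablations and random human genomic background sequences. Binding z-scores, from regression-normalized fluorescence, use the random background probes as reference.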

[2] = test system: LXRa:RXRa (NR concentration 270 nM, RXRa partner concentration 90 nM)
Procedure, shortened: as §1

[3] = test system: LXRa homodimer (NR concentration 270 nM)
Procedure, shortened: as §1

[4] = test system: LXRb:RXRa (NR concentration 270 nM, RXRa partner concentration 90 nM)
Procedure, shortened: as §1

[5] = test system: LXRb homodimer (NR concentration 270 nM)
Procedure, shortened: as §1

[6] = test system: PPARa:RXRa (NR concentration 270 nM, RXRa partner concentration 90 nM)
Procedure, shortened: as §1

[7] = test system: PPARg:RXRa (NR concentration 180 nM, RXRa partner concentration 90 nM)
Procedure, shortened: as §1

[8] = test system: PPARg:RXRa 270nM:90nM, anti-RXR (NR concentration 270 nM, RXRa partner concentration 90 nM)
Procedure, shortened: as §1

[9] = test system: PPARg:RXRa 30nM:10nM, anti-RXR (NR concentration 30 nM, RXRa partner concentration 10 nM)
Procedure, shortened: as §1

[10] = test system: PPARg:RXRa 90nM:30nM, anti-RXR (NR concentration 90 nM, RXRa partner concentration 30 nM)
Procedure, shortened: as §1

[11] = test system: PPARg:RXRa DBDmut IVT, anti-RXR (DBD mutation: RXRa K156A/R161A, NR concentration 270 nM, RXRa partner concentration 90 nM)
Procedure, shortened: as §1

[12] = test system: PPARg:RXRa IVT, anti-PPARg (NR concentration 270 nM, RXRa partner concentration 90 nM)
Procedure, shortened: as §1

[13] = test system: PPARg DBDmut:RXRa IVT, anti-PPARg (DBD mutation: PPARg1 K132A/R137A, NR concentration 270 nM, RXRa partner concentration 90 nM)
Procedure, shortened: as §1

[14] = test system: PPARg DBDmut IVT, anti-PPARg (DBD mutation: PPARg1 K132A/R137A, NR concentration 270 nM)
Procedure, shortened: as §1

[15] = test system: PPARg homodimer (NR concentration 180 nM)
Procedure, shortened: as §1

[16] = test system: PXR:RXRa (NR concentration 270 nM, RXRa partner concentration 90 nM)
Procedure, shortened: as §1

[17] = test system: PXR homodimer (NR concentration 270 nM)
Procedure, shortened: as §1

[18] = test system: RARa:RXR (NR concentration 270 nM, RXRa partner concentration 90 nM)
Procedure, shortened: as §1

[19] = test system: RARa homodimer (NR concentration 270 nM)
Procedure, shortened: as §1

[20] = test system: RARb:RXRa (NR concentration 270 nM, RXRa partner concentration 90 nM)
Procedure, shortened: as §1

Sequence	PBM binding z-score [1]	PBM binding z-score [2]	PBM binding z-score [3]	PBM binding z-score [4]	PBM binding z-score [5]	PBM binding z-score [6]	PBM binding z-score [7]	PBM binding z-score [8]	PBM binding z-score [9]	PBM binding z-score [10]	PBM binding z-score [11]	PBM binding z-score [12]	PBM binding z-score [13]	PBM binding z-score [14]	PBM binding z-score [15]	PBM binding z-score [16]	PBM binding z-score [17]	PBM binding z-score [18]	PBM binding z-score [19]	PBM binding z-score [20]
GCTCGCAGGCCATTTGGGTCACTCAATGACGGGC	0.079	0.0243	-0.668	0.0952	-1.06	1.29	0.381	0.415	-0.625	-0.441	1.09	1.56	-1.82	-1.26	0.213	0.621	0.71	0.492	-0.566	1.72
AGAATGACGTTAAGATCAGGGAAACAGAATACAT	-0.19	-0.216	-0.265	-0.142	-0.294	-0.223	0.69	-0.0483	0.359	0.136	-0.994	-0.522	-0.562	0.191	-0.654	-0.527	0.305	-0.498	0.719	-0.268
TCTTGTAGATCAACAGGAGGTCAAGAAAGATCGA	2.21	3.53	3.02	3.32	0.366	3.71	1.04	2.25	2.55	2.35	1.49	2.17	0.588	0.144	1.8	3.74	0.715	4.01	0.649	2.84
TCATATAGGTAATACAGATGAAAGTCGGCATCTA	0.463	0.531	0.032	0.521	0.268	1.08	1.47	1.93	4.02	2.97	3.53	2.32	1.22	1.05	0.725	0.46	0.387	0.646	1.28	0.19
ATATGTAGGTTAACGGGTCATTCAGTTTGCGCAT	2.83	3.03	1.03	3.05	0.599	5.14	7.84	6.45	4.4	6.25	8.01	7.92	2.68	1.82	2.04	3.26	3.42	3.42	1.02	2.54
CCCGCTAGGTCAATGGTCAGCTAAAGCAGCTCGC	3.1	2.28	-0.0501	1.61	0.293	3.18	5.11	5.22	3.41	5.01	4.1	3.83	-0.504	-0.484	1.55	1.09	-0.582	1.91	-0.541	3.78
ATCGAAAGGTCGAAGGTGAGTAAACCCACCCGAA	4.69	3.83	0.284	3.05	0.315	4.88	4.96	5.19	1.91	4.14	0.0227	2.17	0.972	0.487	1.89	3.11	0.0457	4.5	0.979	3.88
